HADH2 inhib – HADH2 (human) dehydrogenase inhibition; Q99714; recombinant HADH2, NADH fluorescence, beta-hydroxybutyryl-CoA; Potency, µM (top dose mostly 57.1 µM), without a hit: top-dose activity change, negative = inhibition, usual class: inhibitors; hit rate 3.4% among 73,000; AID 886; also: potency is read from the fitted curve at half-maximal effect; % is scaled to controls: 0 for no effect and ±100 for the full control effect; nearly all actives have a fitted effect of over 60% in size
Target sequence (Q99714 whole entry, looked up, one chain of several): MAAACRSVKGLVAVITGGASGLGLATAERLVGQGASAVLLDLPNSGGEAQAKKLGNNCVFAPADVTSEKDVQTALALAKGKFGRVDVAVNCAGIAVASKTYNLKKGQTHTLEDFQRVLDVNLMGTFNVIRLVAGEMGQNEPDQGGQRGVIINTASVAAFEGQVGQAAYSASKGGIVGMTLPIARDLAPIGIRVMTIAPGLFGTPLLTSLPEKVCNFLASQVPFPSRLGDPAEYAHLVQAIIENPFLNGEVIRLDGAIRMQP
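His-tagged recombinant enzyme from E. coli, 20 nM, preincubated 15 min RT with compound; reaction started with 1 mM NAD+ and 90 uM beta-hydroxybutyryl-CoA in 100 mM Tris-HCl pH 9.0. NADH fluorescence (ex 360/em 450) read over 4 min; last-minus-first difference.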
CRE Fsk mod – CRE-bla signaling modulation under forskolin stimulation; CHO CRE-bla reporter (cAMP response element driving beta-lactamase), forskolin EC10, beta-lactamase ratio; Potency, µM (doses to about 38.2 µM), for inactives: top-dose activity change, negative = inhibition, actives largely listed as activators; hit rate 2.5% among 71,000; AID 662; active = well fitted activation curve with a large enough effect in the signal ratio, with a control signal flat, not every such curve was filed as active; inconclusive = small, poorly fitted or top-dose-only effect, or effect the other way, or a change in a side signal; the % refers to the signal ratio; also: potency is read from the fitted curve at half-maximal effect; % of control where 0% means no effect
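CRE-bla CHO cells stimulated with EC10 NKH 477 (water-soluble forskolin) and compound titrations, 3 h at 37C; beta-lactamase read with CCF4 after 2 h at room temperature. Activity from 460/530 nm emission ratio, AC50 values for positive or negative modulation.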
HSD17B inh – HSD17B dehydrogenase inhibition | Q99714 | recombinant HSD17B10, NADH fluorescence kinetic | Potency, µM (top dose mostly 57.1 µM), for inactives: at the top dose activity change, negative = inhibition, most hits filed as inhibitors | hit rate 7.6% among 75,000;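 also: the protocol describes HADH2 (HSD17B10) and not the HSD17B4 of the title; potency is read from the fitted curve at half-maximal effect; % is scaled to controls: 0 for no effect and ±100 for the full control effect; nearly all actives have a fitted effect of over 70% in size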
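Activity followed as NADH fluorescence increase (ex 360, em 450 nm) every 30 seconds for 4 min, using final 90 uM beta-hydroxybutyryl CoA and 1 mM NAD+. Recombinant His-tagged enzyme, 20 nM, pH 9.0 Tris buffer, 15 min compound preincubation.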
4-MU autofl – 4-MU region autofluorescence; compound autofluorescence, 340/450 nm, 4-MU equivalents; active compounds read high; max dye-equivalent concentration, M; hit rate 11% among 59,000; AID 589; in the data active = max dye-equivalent concentration above about 10 nM; inconclusive = mostly about 1.1 nM to 9.6 nM
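Intrinsic fluorescence at 340/450 nm (ex/em) was read after 15 min at room temperature in pH 8.0, 100 mM Tris. Each compound concentration expressed as 4-MU-equivalent concentration from a six-point 4-MU standard series on each plate.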
A350 fluor – compound fluoresces in the Alexa 350 spectral region | Compound autofluorescence, 340/450 nm, Alexa 350 dye-equivalents; active compounds read high | max dye-equivalent concentration, M | hit rate 11% among 59,000; in the data active = max dye-equivalent concentration above about 10 nM; inconclusive = mostly about 1.1 nM to 9.6 nM
AID923 – qHTS Assay for Allosteric/Competitive Inhibitors of Caspase-1: Spectroscopic Profiling in AFC Spectral Region; compound fluorescence, AFC spectral region (405/520 nm); Potency, µM (top dose mostly 57.5 µM), for the others: at the top dose fluorescence increase, most hits filed as activators; hit rate 1.1% among 75,000; also: potency is read from the fitted curve at half-maximal effect; 0% is about no effect
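Baseline compound fluorescence (AFC region, 405 nm ex/520 nm em) taken from the intercept of kinetic reads with 50 nM caspase-1 and 5 uM Ac-WEHD-AFC; normalized to an on-plate AFC standard curve; compounds titrated up to 57 uM.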
The depositor's hits bear a star; [ ] = dose if it differs, or a comment. A selection: hits, their analogues and other compounds. The true share with any hit is near 14%. Unless noted, calls follow the shape of the dose curve; as a rule, active = well fitted curve in the direction sought with a large enough effect; inconclusive = small, poorly fitted or top-dose-only effect, or another doubt; inactive = no such curve, though single readings can be large; an effect the other way counts as inactive or inconclusive.

O=C(NCCN1CCOCC1)c1ccc(=O)oc1 was read as 4-MU autofl 6.5e-08M* and A350 fluor 7.2e-08M*.
COc1ccc(N(CC(=O)Nc2cccc(OC)c2)S(=O)(=O)c2c(C)nn(C)c2C)cc1 was read as HADH2 inhib 4%, CRE Fsk mod -12%, HSD17B inh 0%, 4-MU autofl inactive, A350 fluor inactive and AID923 -1%.
CCCC(=O)OCCNC(=O)c1cc2ccccc2oc1=O was read as HADH2 inhib inconclusive, CRE Fsk mod inconclusive, HSD17B inh 25µM* and AID923 -1%.
Cc1cccc(C)c1NC(=O)c1cc(S(=O)(=O)N2CCOCC2)ccc1F was read as HADH2 inhib 9%, CRE Fsk mod 4%, HSD17B inh 5%, 4-MU autofl inactive, A350 fluor inconclusive and AID923 0%.
C[C@]12C=CC(=O)C=C1CCC1C2C(=O)C[C@]2(C)C1CC[C@]2(O)C(=O)CO (stereo partly drawn) was read as HSD17B inh 13µM* and AID923 -2%.
`CCn1nnnc1SCC(=O)Nc1cc(OC)cc(OC)c1` gave HADH2 inhib 14%, CRE Fsk mod -3%, HSD17B inh 0%, 4-MU autofl inactive, A350 fluor inactive and AID923 1%.
For C/C(Cl)=C\Cn1c(N2CCCC2)nc2c1c(=O)[nH]c(=O)n2C the results were HADH2 inhib 1%, CRE Fsk mod 13µM*, HSD17B inh 5%, 4-MU autofl inconclusive, A350 fluor inconclusive and AID923 -1%.
Screening CCCCn1c(-c2ccccc2)nc2c(=O)n(C)c(=O)[nH]c21 returned HADH2 inhib 80%, CRE Fsk mod -7%, HSD17B inh 32µM*, 4-MU autofl inconclusive, A350 fluor inconclusive and AID923 -2%.
CCCCc1nc(N2CCOCC2)c(C#N)c2c1COC(C)(C)C2 was read as 4-MU autofl 7.8e-08M* and A350 fluor 9.3e-08M*.
Screening COc1cc2c(C(=O)NCc3ccccn3)cn(CC(C)C)c(=O)c2cc1OC returned HADH2 inhib 0%, CRE Fsk mod 7.9µM*, HSD17B inh -17% and AID923 0%.
`CO[C@H]1COC(=O)[C@@H](C)COC(=O)[C@H](C)NC(=O)C/C=C\[C@H]1C` gave HADH2 inhib 1%[11.4 µM], HSD17B inh 0%[11.4 µM] and AID923 0%[11.5 µM].
`C[C@]12C=CC(=O)C=C1CCC1C2C(O)C[C@]2(C)C1CC[C@]2(O)C(=O)CO` (stereo partly drawn) gave HSD17B inh inconclusive and AID923 -2%.
`CCOc1ccc(-c2nc(C#N)c(NCc3ccc4c(c3)OCO4)o2)cc1` gave HADH2 inhib -163%, CRE Fsk mod inconclusive, HSD17B inh 7.9µM* and AID923 -2%.
CC(C)C[C@@H](CC(=O)N[C@@H](CCC(=O)O)CC(=O)O)NC(=O)[C@@H]1CCCC[C@H]1NC(=O)C[C@@H](NC(=O)C[C@H](Cc1ccccc1)NC(=O)[C@@H]1CNCC[C@H]1N)C(C)C was read as HADH2 inhib 4% and CRE Fsk mod 1%.
Screening CCCCC(CC)COC(=O)c1ccc(N(C)C)cc1 (stereo not drawn) returned HADH2 inhib inconclusive, CRE Fsk mod 5%, HSD17B inh 32µM* and AID923 1%.
COc1ccc(-n2nc(C(=O)N3CCC(C#N)CC3)c3c4ccccc4n(C)c3c2=O)cc1 was read as HADH2 inhib 1%, CRE Fsk mod 5%, HSD17B inh 1% and AID923 -1%.
